About 83,000 compounds went through this panel and 20% of them were active in at least one assay; those are over-represented in the sample as a whole.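 Plates (96-well) were seeded with cells, treated with compound at one concentration, and incubated for 48 hours before percent growth was determined.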 A number with no mark means an inactive call. Activity calls are given as the source filed them. The calls were made as follows: active = growth percent below 10; inactive = the rest.

From PubChem BioAssay (NCI) come the findings set out here.

Some test systems named below: NCI-H23 lung; NCI-H226 lung; NCI-H322M lung; NCI-H460 lung; HOP-92 NSCLC; NCI-H522 lung; A549/ATCC NSCLC; 786-0 renal; COLO 205 colon; DU-145 prostate; K-562 leukemia; MALME-3M melanoma; MDA-MB-231 breast; RXF 393 renal; SF-268 CNS; SF-539 CNS; UACC-257 melanoma; M14 melanoma; SF-295 CNS.
Test in all cases: NCI-60 one-dose screen, 48 h (100 = growth as untreated, 0 = no growth, -100 = all killed)
Settings in all cases: 10 µM unless noted

For the molecule `CN(C)CCCN(c1nc(C(Cl)(Cl)Cl)ns1)c1nc(C(Cl)(Cl)Cl)ns1`, the growth was 58.9% in the experiment on NCI-H23 lung; 53.9% in the experiment with NCI-H226 lung; 65.5% in the experiment on NCI-H322M lung; 8.42% (active) with NCI-H460 lung; -0.62% (active) in the experiment on HOP-92 NSCLC; 39.4% in the experiment on NCI-H522 lung. Also, the growth was 37.5% in the experiment on A549/ATCC NSCLC; 42.4% in the experiment on 786-0 renal; 10.2% with COLO 205 colon; 75% in the experiment on DU-145 prostate; 0.874% (active) in the experiment on K-562 leukemia; 44.8% in the experiment on MALME-3M melanoma. For the same molecule, the growth in the experiment with MDA-MB-231 breast was 39.4%; in the experiment on RXF 393 renal it was 36.8%; in the experiment on SF-268 CNS, 34.3%; in the experiment on SF-539 CNS it was 73.2%; in the experiment on UACC-257 melanoma, 19.8%; with M14 melanoma, -19% (active).
For `O=C(NS(=O)(=O)c1ccc2ccccc2c1)n1cc(-c2ccncc2)c(-c2ccc(Cl)c(O)c2)n1`, the growth with NCI-H23 lung was 61.5%; in the experiment on NCI-H226 lung, 84.9%; in the experiment with NCI-H322M lung, 116%; in the experiment with NCI-H460 lung, 89.7%; in the experiment with HOP-92 NSCLC it was 48.1%; in the experiment with NCI-H522 lung, 61.5%. Moreover, the growth in the experiment with A549/ATCC NSCLC was 78%; in the experiment with 786-0 renal, 99.1%; with COLO 205 colon it was 105%; in the experiment with DU-145 prostate, 113%; with K-562 leukemia, 85.6%; with MALME-3M melanoma, 17.1%. Besides, the growth is 49.6% in the experiment on MDA-MB-231 breast; 52.9% with RXF 393 renal; 96.2% in the experiment with SF-268 CNS; 91.1% in the experiment with SF-295 CNS; 80.9% in the experiment on SF-539 CNS; 31.9% with UACC-257 melanoma. The growth in the experiment with M14 melanoma was 28.4%.
Take `C=C1C(=O)O[C@H]2[C@H]1CC/C(Cn1cc(CNC(=O)c3cc4ccccc4[nH]3)nn1)=C\CC[C@@]1(C)O[C@@H]21`: the growth with NCI-H23 lung was 84.1%; with NCI-H226 lung, 101%; with NCI-H322M lung, 94.7%; in the experiment with NCI-H460 lung it was 101%; in the experiment on HOP-92 NSCLC, 32.2%; in the experiment with NCI-H522 lung it was -65% (active). The growth in the experiment on A549/ATCC NSCLC is 93.4%; with 786-0 renal, 66.1%; with COLO 205 colon, -34.4% (active); with DU-145 prostate, 52.2%; with K-562 leukemia, 2.12% (active); with MALME-3M melanoma, 0.0965% (active). Further, the growth with MDA-MB-231 breast was 60.9%; in the experiment with RXF 393 renal it was 24.5%; in the experiment on SF-268 CNS, 68.5%; in the experiment on SF-295 CNS, 110%; in the experiment with SF-539 CNS it was 6.92% (active); in the experiment on UACC-257 melanoma, 61.7%. The growth in the experiment with M14 melanoma is 57.8%.
As for `C=C1CCC2C3(C)COC(c4ccccc4)OC3CCC2(C)C1/C=C/C1=CCOC1=O` (centres undefined), the growth in the experiment with NCI-H23 lung was 74.6%; in the experiment with NCI-H226 lung it was 85.8%; with NCI-H322M lung, 64.3%; in the experiment with NCI-H460 lung, 93.6%; in the experiment with HOP-92 NSCLC, 68.4%; in the experiment with NCI-H522 lung, 63.6%. Moreover, the growth in the experiment on A549/ATCC NSCLC was 43.5%; in the experiment on 786-0 renal, 94.3%; in the experiment on COLO 205 colon it was 17.4%; in the experiment on DU-145 prostate it was 14.9%; in the experiment on K-562 leukemia, 32.4%; with MALME-3M melanoma, 105%. The growth in the experiment on MDA-MB-231 breast was 89.7%; in the experiment on RXF 393 renal, -14.6% (active); with SF-268 CNS, 73.2%; in the experiment on SF-295 CNS it was 105%; in the experiment with SF-539 CNS it was 63.6%; in the experiment with UACC-257 melanoma, 65.9%. In addition, the growth in the experiment on M14 melanoma was 53.4%.
On to `Cc1ccc(S(=O)(=O)c2nc(-c3ccccc3)oc2S(C)(=O)=O)cc1`, for which the growth is 76.3% in the experiment with NCI-H23 lung; 90.5% in the experiment with NCI-H226 lung; 106% in the experiment on NCI-H322M lung; 80% in the experiment with NCI-H460 lung; -27.4% (active) in the experiment with HOP-92 NSCLC; -84.4% (active) with NCI-H522 lung. In addition, the growth in the experiment with A549/ATCC NSCLC was 85.6%; in the experiment on 786-0 renal, -16.5% (active); in the experiment with COLO 205 colon, -76.6% (active); in the experiment with DU-145 prostate it was 30.4%; with K-562 leukemia, 2.49% (active); with MALME-3M melanoma it was -77.8% (active). Besides, the growth is 13.6% in the experiment with MDA-MB-231 breast; 10.4% in the experiment with RXF 393 renal; 68.6% with SF-268 CNS; 89.4% in the experiment on SF-295 CNS; -23.1% (active) in the experiment on SF-539 CNS; 74.8% in the experiment with UACC-257 melanoma. For the same molecule, the growth in the experiment with M14 melanoma is 17.8%.
With `Fc1ccc(-c2nc(-c3nc4ncccc4[nH]3)cc3c2[nH]c2ccccc23)cc1F`, the growth in the experiment on NCI-H23 lung is 67.2%; in the experiment with NCI-H226 lung, 88.5%; with NCI-H322M lung, 64.7%; in the experiment on NCI-H460 lung it was 91.1%; in the experiment with HOP-92 NSCLC it was 70.2%; in the experiment with NCI-H522 lung, 58.3%. Besides, the growth in the experiment with 786-0 renal is 95.2%; in the experiment on COLO 205 colon it was 96.9%; in the experiment with DU-145 prostate, 49%; in the experiment on K-562 leukemia, 78.5%; in the experiment with MALME-3M melanoma it was 78.5%; in the experiment with MDA-MB-231 breast, 53.9%. The growth was 73.1% with RXF 393 renal; 71.1% with SF-268 CNS; 86.9% in the experiment with SF-295 CNS; 79.6% in the experiment on SF-539 CNS; 92.2% with UACC-257 melanoma; 78.8% in the experiment on M14 melanoma.
As to `Cc1[nH]c2ccc(F)cc2c1CCNC(=O)C1CCN(C(=O)c2ccccc2)CC1`, the growth was 99.3% [25 µM] with NCI-H23 lung; 83.7% [25 µM] in the experiment on NCI-H226 lung; 86.3% [25 µM] in the experiment with NCI-H322M lung; 101% [25 µM] in the experiment on NCI-H460 lung; 4.45% [25 µM] (active) in the experiment with HOP-92 NSCLC; 89.3% [25 µM] in the experiment on NCI-H522 lung. Further, the growth was 96.6% [25 µM] in the experiment with A549/ATCC NSCLC; 88.9% [25 µM] in the experiment with 786-0 renal; 90.9% [25 µM] in the experiment on COLO 205 colon; 82.9% [25 µM] in the experiment on DU-145 prostate; 90.4% [25 µM] in the experiment on K-562 leukemia; 75.6% [25 µM] in the experiment with MALME-3M melanoma. Moreover, the growth is 79.4% [25 µM] in the experiment with MDA-MB-231 breast; 79.5% [25 µM] with SF-268 CNS; 96.1% [25 µM] in the experiment on SF-295 CNS; 86.4% [25 µM] in the experiment with SF-539 CNS; 98.3% [25 µM] in the experiment on UACC-257 melanoma; 98.3% [25 µM] in the experiment on M14 melanoma.
For the molecule `Nc1ncnc2c1c(-c1ccc(Oc3ccccc3)cc1)nn2C[C@@H]1SSC[C@@H]1O`, the growth is 28.8% in the experiment on NCI-H23 lung; 46.7% in the experiment on NCI-H226 lung; 61.8% with NCI-H322M lung; -30.5% (active) in the experiment on NCI-H460 lung; -4.45% (active) in the experiment on HOP-92 NSCLC; -22.1% (active) in the experiment on NCI-H522 lung. Further, the growth with A549/ATCC NSCLC is 22.1%; in the experiment with 786-0 renal, 57.5%; with COLO 205 colon, 33.8%; in the experiment on DU-145 prostate, 34%; in the experiment with K-562 leukemia, 2.87% (active); with MALME-3M melanoma, -7.41% (active). In addition, the growth in the experiment with MDA-MB-231 breast was 52%; with RXF 393 renal, 37.7%; in the experiment with SF-268 CNS, 29.7%; with SF-295 CNS, 38.3%; in the experiment on SF-539 CNS it was 40.9%; with UACC-257 melanoma it was 14.6%. For the same molecule, the growth in the experiment with M14 melanoma is -85.1% (active).
